{"source": "ChEMBL document CHEMBL1157539", "about": "“Thousands of chemical starting points for antimalarial lead identification” (Nature, 2010)"}
{"tested_on": "Plasmodium falciparum", "experiment": "GSK_TCMDC: Inhibition of Plasmodium falciparum Dd2 in whole red blood cells, using parasite LDH activity as an index of growth. Test compounds present at 2uM", "assay_type": "functional", "units": {"Inhibition": "%"}}
{"smiles": "CC1CCCN(c2ccc(NC(=O)c3cccs3)cc2[N+](=O)[O-])C1", "note": "(stereo not drawn)", "Inhibition": 96}
{"smiles": "Cc1cccc2nc(-c3cccc(-c4ccc(CN5CCC(C(N)=O)CC5)cc4)c3)[nH]c12.O=C(O)C(F)(F)F", "Inhibition": 9}
{"smiles": "CCOc1ccccc1C1CCN(CCCCNC(=O)c2ccc(NC(=O)c3ccc(Cl)cc3)cc2)CC1", "Inhibition": 27}
{"smiles": "COc1ccc(-c2nc3cccnc3n2CC(=O)Nc2cc(Cl)c(Cl)cc2Cl)c(OC)c1", "Inhibition": 17}
{"smiles": "CN1CCN(CCCN(Cc2ccc(-c3ccc(CNC4CCCC4)cc3)cc2)C(=O)CCC2CCCC2)CC1.O=C(O)C(F)(F)F", "Inhibition": 96}
{"smiles": "CCNc1cc(C(=O)N[C@@H](Cc2ccccc2)[C@H](O)CNC23CCC(CC2)CC3)cc(N2CCCCS2(=O)=O)c1.Cl", "Inhibition": 98}
{"smiles": "CCOc1ncccc1CN1CCC(N2CCc3cc(NC(=O)c4cc(C)on4)ccc32)C1", "note": "(stereo not drawn)", "Inhibition": 96}
{"smiles": "COc1ccc(-c2cccc(NC(=O)c3cccc(C#N)c3)c2)cc1CN(C)CCN(C)C.O=C(O)C(F)(F)F", "Inhibition": 21}
{"smiles": "Cl.Nc1nc(N)c2c(ccc3c2cnn3S(=O)(=O)N2CCCC2)n1", "Inhibition": 3}
{"smiles": "O=C(NCc1ccccc1)Nc1cccc(-c2cccc(-c3nc4cc(C(F)(F)F)ccc4[nH]3)c2)c1", "Inhibition": 30}
{"smiles": "COC(=O)c1ccc2nc(-c3cc(OC)c(O)c(C(=O)NC4CCN(Cc5ccccc5)CC4)c3)[nH]c2c1", "Inhibition": 0}
{"smiles": "CC(C)c1ccc(NC(=O)NC2CCN(CCCCCN(C)C(=O)/C=C/c3ccc(Cl)c(Cl)c3)C2)cc1", "note": "(stereo not drawn)", "Inhibition": 3}
{"smiles": "CCCCN(CCCC)CCOc1cc2c(cc1OC)CCN2C(=O)/C=C/c1ccccc1Cl.Cl", "Inhibition": 31}
{"smiles": "N[C@@H](Cc1cc(I)c(Oc2ccc(O)c(C(=O)O)c2)c(I)c1)C(=O)O", "Inhibition": 21}
{"smiles": "Cc1cc(N)c2cc(NC(=O)CCC(=O)Nc3ccc4nc(C)cc(N)c4c3)ccc2n1", "Inhibition": 77}
{"smiles": "CCNc1cc(C)nc(Nc2ccc(NC(=O)c3c(F)cccc3Cl)cc2)n1", "Inhibition": 89}
{"smiles": "CCN(CCCN1CCCCC1)c1cc(C)nc(Nc2cc(F)cc(F)c2)n1.O=C(O)C(F)(F)F", "Inhibition": 64}
{"smiles": "CCc1cc(CNC2CCN(CCc3c(F)cnc4ccc(OC)nc34)CC2)cc2c1OCCO2.Cl", "Inhibition": 94}
{"smiles": "O=C(O)C(F)(F)F.c1cncc(CCNCc2cccc(-c3csc(-c4nc5ccccc5[nH]4)c3)c2)c1", "Inhibition": 98}
{"smiles": "CCc1ccc(C2CCN(CCCCNC(=O)c3ccc(NC(=O)c4ccc(Cl)cc4)cc3)CC2)c(OC(C)=O)c1", "Inhibition": 100}
{"smiles": "O=C(Nc1ccc(C(=O)Oc2cccc3ccccc23)cc1)N[C@@H](Cc1ccc(O)cc1)C(=O)NC1CCN(Cc2ccc(O)cc2)C1.O=C(O)C(F)(F)F", "note": "(stereo partly drawn)", "Inhibition": 0}
{"smiles": "CCCC(CNC(=O)c1cc2c(Cl)cc(Cl)cc2[nH]1)CNc1cc(=O)c2ccccc2[nH]1.O=C(O)C(F)(F)F", "note": "(stereo not drawn)", "Inhibition": 94}
{"smiles": "CCC(C)NC(=O)Nc1ccc(-c2cccc(-c3nc4ccccc4[nH]3)c2)cc1", "note": "(stereo not drawn)", "Inhibition": 37}
{"smiles": "O=c1cc(NCCCNCc2cc(Br)ccc2F)[nH]c2ccccc12", "Inhibition": 14}
{"smiles": "CCCc1cn2c3c(cc(C(=O)N[C@@H](Cc4ccccc4)[C@H](O)CNC4CCCCC4)cc13)N(C)S(=O)(=O)CC2.O=CO", "Inhibition": 98}
{"smiles": "O=C1C(=Cc2cc(Cc3ccccc3)ccc2O)SC(=S)N1Cc1ccccc1", "Inhibition": 53}
{"smiles": "COc1ccc(NC(=O)Nc2ccc(-c3cccc(-c4nc5ccccc5[nH]4)c3)cc2)cc1", "Inhibition": 41}
{"smiles": "CC(C)CN1CCC(COc2ccc3ncn(-c4cc(O[C@H](C)c5ccccc5C(F)(F)F)c(C(N)=O)s4)c3c2)CC1", "Inhibition": 86}
{"smiles": "O=C(O)C(F)(F)F.O=S(=O)(/C=C/c1ccccc1)N(Cc1ccc(-c2ccc(CNCCc3ccccc3)cc2)cc1)CC1CCCCN1", "note": "(stereo not drawn)", "Inhibition": 96}
{"smiles": "COc1ccccc1N1CCN(CCCCNC(=O)c2ccc(NC(=O)c3ccc(C(F)(F)F)cc3)cc2)CC1", "Inhibition": 37}
{"smiles": "CCOC(=O)c1ccc(N(CCCN(CCCN(c2ccc(C(=O)OCC)cc2)S(=O)(=O)c2ccc(C)cc2)CCc2ccc(O)cc2)S(=O)(=O)c2ccc(C)cc2)cc1", "Inhibition": 74}
{"smiles": "O=S(=O)(ON=C1CCc2ccccc21)c1ccc(Cl)cc1", "Inhibition": 79}
{"smiles": "Oc1nc(Cc2ccccc2)nc2ccc(Cl)cc12", "Inhibition": 76}
{"tested_on": "HepG2", "experiment": "GSK_TCMDC: Percent inhibition of human HepG2 cell line. Test compounds present at 10uM.", "assay_type": "functional", "units": {"Inhibition": "%"}}
{"smiles": "COc1ccc(NC(=O)c2ccc(-c3nc(-c4ccc(Cl)cc4)cs3)cc2)cc1N1CCN(C)CC1", "Inhibition": 30}
{"smiles": "CN(C(=O)Cc1ccc(Cl)cc1)C1CCN(CCCCCNC(=O)/C=C/c2ccc(Cl)c(Cl)c2)CC1", "Inhibition": 69}
{"smiles": "CC(C)(C(=O)Nc1ccc(C2CCC(NCC3CC3)CC2)c(Cl)c1)c1cccc(OC(F)F)c1", "note": "(stereo not drawn)", "Inhibition": 34}
{"smiles": "CS(=O)(=O)c1cccc(-c2cnc3[nH]cc(-c4cccc(CCN)c4)c3c2)c1.O=C(O)C(F)(F)F", "Inhibition": 0}
{"smiles": "CCCCCCN1CCC(NCc2ccc(C)cc2)CC1.O=C(O)C(F)(F)F", "Inhibition": 16}
{"smiles": "O=C(O)C(F)(F)F.O=C(c1cccs1)N(Cc1cccc(-c2ccc(CNCCc3ccccc3)cc2)c1)C1CCN(Cc2ccccc2)CC1", "Inhibition": 3}
{"smiles": "COc1ccc2ncc(OC)c(CCN3CC[C@@H](NCc4ccc5c(n4)NC(=O)CS5)[C@H](O)C3)c2n1", "Inhibition": 21}
{"smiles": "CC1CCCN(c2ccc(NC(=O)c3cccs3)cc2[N+](=O)[O-])C1", "note": "(stereo not drawn)", "Inhibition": 14}
{"smiles": "Cc1cccc2nc(-c3cccc(-c4ccc(CN5CCC(C(N)=O)CC5)cc4)c3)[nH]c12.O=C(O)C(F)(F)F", "Inhibition": 0}
{"smiles": "CCOc1ccccc1C1CCN(CCCCNC(=O)c2ccc(NC(=O)c3ccc(Cl)cc3)cc2)CC1", "Inhibition": 13}
{"smiles": "COc1ccc(-c2nc3cccnc3n2CC(=O)Nc2cc(Cl)c(Cl)cc2Cl)c(OC)c1", "Inhibition": 99}
{"smiles": "CN1CCN(CCCN(Cc2ccc(-c3ccc(CNC4CCCC4)cc3)cc2)C(=O)CCC2CCCC2)CC1.O=C(O)C(F)(F)F", "Inhibition": 92}
{"smiles": "CCNc1cc(C(=O)N[C@@H](Cc2ccccc2)[C@H](O)CNC23CCC(CC2)CC3)cc(N2CCCCS2(=O)=O)c1.Cl", "Inhibition": 10}
{"smiles": "CCOc1ncccc1CN1CCC(N2CCc3cc(NC(=O)c4cc(C)on4)ccc32)C1", "note": "(stereo not drawn)", "Inhibition": 0}
{"smiles": "COc1ccc(-c2cccc(NC(=O)c3cccc(C#N)c3)c2)cc1CN(C)CCN(C)C.O=C(O)C(F)(F)F", "Inhibition": 0}
{"smiles": "Cl.Nc1nc(N)c2c(ccc3c2cnn3S(=O)(=O)N2CCCC2)n1", "Inhibition": 70}
{"smiles": "O=C(NCc1ccccc1)Nc1cccc(-c2cccc(-c3nc4cc(C(F)(F)F)ccc4[nH]3)c2)c1", "Inhibition": 56}
{"smiles": "COC(=O)c1ccc2nc(-c3cc(OC)c(O)c(C(=O)NC4CCN(Cc5ccccc5)CC4)c3)[nH]c2c1", "Inhibition": 8}
{"smiles": "CC(C)c1ccc(NC(=O)NC2CCN(CCCCCN(C)C(=O)/C=C/c3ccc(Cl)c(Cl)c3)C2)cc1", "note": "(stereo not drawn)", "Inhibition": 28}
{"smiles": "CCCCN(CCCC)CCOc1cc2c(cc1OC)CCN2C(=O)/C=C/c1ccccc1Cl.Cl", "Inhibition": 13}
{"smiles": "N[C@@H](Cc1cc(I)c(Oc2ccc(O)c(C(=O)O)c2)c(I)c1)C(=O)O", "Inhibition": 57}
{"smiles": "Cc1cc(N)c2cc(NC(=O)CCC(=O)Nc3ccc4nc(C)cc(N)c4c3)ccc2n1", "Inhibition": 0}
{"smiles": "CCNc1cc(C)nc(Nc2ccc(NC(=O)c3c(F)cccc3Cl)cc2)n1", "Inhibition": 49}
{"smiles": "CCN(CCCN1CCCCC1)c1cc(C)nc(Nc2cc(F)cc(F)c2)n1.O=C(O)C(F)(F)F", "Inhibition": 15}
{"smiles": "CCc1cc(CNC2CCN(CCc3c(F)cnc4ccc(OC)nc34)CC2)cc2c1OCCO2.Cl", "Inhibition": 46}
{"smiles": "O=C(O)C(F)(F)F.c1cncc(CCNCc2cccc(-c3csc(-c4nc5ccccc5[nH]4)c3)c2)c1", "Inhibition": 26}
{"smiles": "CCc1ccc(C2CCN(CCCCNC(=O)c3ccc(NC(=O)c4ccc(Cl)cc4)cc3)CC2)c(OC(C)=O)c1", "Inhibition": 48}
{"smiles": "O=C(Nc1ccc(C(=O)Oc2cccc3ccccc23)cc1)N[C@@H](Cc1ccc(O)cc1)C(=O)NC1CCN(Cc2ccc(O)cc2)C1.O=C(O)C(F)(F)F", "note": "(stereo partly drawn)", "Inhibition": 0}
{"smiles": "CCCC(CNC(=O)c1cc2c(Cl)cc(Cl)cc2[nH]1)CNc1cc(=O)c2ccccc2[nH]1.O=C(O)C(F)(F)F", "note": "(stereo not drawn)", "Inhibition": 9}
{"smiles": "CCC(C)NC(=O)Nc1ccc(-c2cccc(-c3nc4ccccc4[nH]3)c2)cc1", "note": "(stereo not drawn)", "Inhibition": 41}
{"smiles": "O=c1cc(NCCCNCc2cc(Br)ccc2F)[nH]c2ccccc12", "Inhibition": 0}
{"smiles": "CCCc1cn2c3c(cc(C(=O)N[C@@H](Cc4ccccc4)[C@H](O)CNC4CCCCC4)cc13)N(C)S(=O)(=O)CC2.O=CO", "Inhibition": 3}
{"smiles": "O=C1C(=Cc2cc(Cc3ccccc3)ccc2O)SC(=S)N1Cc1ccccc1", "Inhibition": 16}
{"smiles": "COc1ccc(NC(=O)Nc2ccc(-c3cccc(-c4nc5ccccc5[nH]4)c3)cc2)cc1", "Inhibition": 44}
{"smiles": "CC(C)CN1CCC(COc2ccc3ncn(-c4cc(O[C@H](C)c5ccccc5C(F)(F)F)c(C(N)=O)s4)c3c2)CC1", "Inhibition": 46}
{"smiles": "O=C(O)C(F)(F)F.O=S(=O)(/C=C/c1ccccc1)N(Cc1ccc(-c2ccc(CNCCc3ccccc3)cc2)cc1)CC1CCCCN1", "note": "(stereo not drawn)", "Inhibition": 99}
{"smiles": "COc1ccccc1N1CCN(CCCCNC(=O)c2ccc(NC(=O)c3ccc(C(F)(F)F)cc3)cc2)CC1", "Inhibition": 25}
{"smiles": "CCOC(=O)c1ccc(N(CCCN(CCCN(c2ccc(C(=O)OCC)cc2)S(=O)(=O)c2ccc(C)cc2)CCc2ccc(O)cc2)S(=O)(=O)c2ccc(C)cc2)cc1", "Inhibition": 0}
{"smiles": "O=S(=O)(ON=C1CCc2ccccc21)c1ccc(Cl)cc1", "Inhibition": 0}
{"smiles": "Oc1nc(Cc2ccccc2)nc2ccc(Cl)cc12", "Inhibition": 13}
